Laboratory results: PubChem BioAssay (NCATS)
Where “and” joins values, the source holds several entries; their conditions need not be identical. Equal entries are not always repeated. Results filed as inconclusive are left out. Some structures have more than one record in an assay (separate samples or runs), and their calls can disagree. Calls of active or inactive are those of the source. Unless noted, calls follow the shape of the dose curve; as a rule, active = well fitted curve in either direction with a large enough effect (not every such curve was filed as active); inconclusive = small, poorly fitted or top-dose-only effect, or another doubt; inactive = flat fitted curve, though single readings scatter.

Test system: not listed separately
Test: AP1 Signaling Pathway (AID 357);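 also: ME-180 reporter cells stimulated with EGF at its EC50 level; % is scaled to controls: 0 for no effect and ±100 for the full control effect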
Conditions: ME-180 (cervical carcinoma) AP-1-bla reporter, EGF-induced, beta-lactamase ratio, 5 h; at 17.2 µM (top of the series) unless noted
In short: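 Modulation of EGF-driven AP-1 transcription was assessed with a beta-lactamase reporter in ME-180 cells. Compound and EC50 EGF were co-incubated 5 hours at 37 °C before 2.5-hour CCF4 loading at room temperature and dual-emission reading.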

Structure (SMILES) | activity change, negative = inhibition
COc1ccccc1N1CCN(CCN2C(=O)CC3(CCCC3)CC2=O)CC1 | -25.1% [at 38 µM] (inactive)
CCOC(=O)NNc1nncc2ccccc12 | -6.72% (inactive)
C[C@]12CCC(=O)C=C1CC[C@@H]1[C@@H]2[C@@H](O)C[C@@]2(C)[C@H]1CC[C@]2(O)C(=O)COC(=O)CCC(=O)O | -1.32% (inactive) and 11.9% (inactive)
OC(CCCN1CCCCC1)(c1ccccc1)c1ccccc1 | 26.6% (inactive)
O=C(CCCCC(=O)Nc1c(I)cc(I)c(C(=O)O)c1I)Nc1c(I)cc(I)c(C(=O)O)c1I | 2.09% (inactive)
Cc1ncc(CO)c(CO)c1O | -2.02% (inactive)
CN(C)c1cc2c(Nc3ccc4c(cnn4Cc4ccccc4)c3)ncnc2cn1 | -107% [at 38 µM] (active)
O=C(O)c1ccccc1S | -3.14% (inactive)
O=C1NC(c2cccc([N+](=O)[O-])c2)=CCN1c1ccccc1O | -12.2% [at 38 µM] (inactive)
CN(C(=O)C(Cl)Cl)c1ccc(OC(=O)c2ccco2)cc1 | 4.41% (inactive) and 1.4% (inactive)
CC(=O)Nc1c(I)c(NC(C)=O)c(I)c(C(=O)O)c1I | -1.8% (inactive)
OCCOCCN1CCN(C(c2ccccc2)c2ccc(Cl)cc2)CC1 (stereo not drawn) | 3.37% (inactive)
C[C@H]1C[C@@H]2[C@H]([C@@H](O)C[C@@]3(C)[C@H]2CC[C@]3(O)C(=O)CO)[C@@]2(C)C=CC(=O)C=C12 | 4.57% (inactive)
O=C(O)/C=C(\CC(=O)O)C(=O)O | 3.65% [at 7.69 µM] (inactive)
CC(=O)[C@@]1(O)CC[C@H]2[C@@H]3C[C@H](C)C4=CC(=O)CC[C@]4(C)[C@H]3CC[C@@]21C | 16% (inactive)
CC(=O)OCC[N+](C)(C)C | -2.55% (inactive)
C[N+](C)(C)CCO | 0.911% [at 38 µM] (inactive)
CC1(C)O[C@@H]2C[C@H]3[C@@H]4CCC5=CC(=O)C=C[C@]5(C)[C@@]4(F)[C@@H](O)C[C@]3(C)[C@]2(C(=O)CO)O1 | 4.43% (inactive)
CN1CCCN(C(c2ccccc2)c2ccc(Cl)cc2)CC1 (stereo not drawn) | 14.9% (inactive)
CCN(CC)CCOc1ccc(/C(=C(\Cl)c2ccccc2)c2ccccc2)cc1 | 9.05% (inactive)
CC1(C)O[C@@H]2C[C@H]3[C@@H]4C[C@H](F)C5=CC(=O)C=C[C@]5(C)[C@@]4(F)[C@@H](O)C[C@]3(C)[C@]2(C(=O)CO)O1 | -7.62% (inactive)
CCCCCC(=O)O[C@]1(C(C)=O)CC[C@H]2[C@@H]3CCC4=CC(=O)CC[C@]4(C)[C@H]3CC[C@@]21C | -2.44% (inactive)
CCCC(=O)O[C@]1(C(=O)CCl)[C@@H](C)C[C@H]2[C@@H]3CCC4=CC(=O)C=C[C@]4(C)[C@@]3(F)C(=O)C[C@@]21C | 2.19% (inactive)
Brc1ccc([C@H]2CN3CCSC3=N2)cc1 | 10.4% [at 38 µM] (inactive)

Target: Cytochrome P450 1A2 (Homo sapiens) (UniProt P05177)
Sequence (P05177 whole entry, looked up): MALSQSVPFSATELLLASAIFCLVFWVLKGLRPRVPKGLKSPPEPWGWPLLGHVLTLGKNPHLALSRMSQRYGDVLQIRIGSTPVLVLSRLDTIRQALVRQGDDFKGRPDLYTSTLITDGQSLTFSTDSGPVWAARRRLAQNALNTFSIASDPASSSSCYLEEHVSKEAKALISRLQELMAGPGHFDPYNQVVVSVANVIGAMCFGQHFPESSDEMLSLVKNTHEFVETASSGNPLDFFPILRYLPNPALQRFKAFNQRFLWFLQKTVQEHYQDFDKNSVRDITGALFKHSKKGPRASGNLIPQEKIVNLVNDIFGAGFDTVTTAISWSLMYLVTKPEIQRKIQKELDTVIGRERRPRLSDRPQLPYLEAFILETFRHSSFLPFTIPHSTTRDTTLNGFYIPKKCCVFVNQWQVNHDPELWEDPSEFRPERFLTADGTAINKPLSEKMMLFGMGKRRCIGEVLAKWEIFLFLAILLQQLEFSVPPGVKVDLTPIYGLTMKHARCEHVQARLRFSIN
Test: p450-cyp1a2 (AID 410; calls by dose curve; also: potency is read from the fitted curve at half-maximal effect;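 as to activity change, negative = inhibition: -100% = full effect of reference inhibitor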)
Conditions: recombinant CYP1A2, luciferin-ME demethylation, luminescence; series mostly up to 25.6 µM; activity change, negative = inhibition: at the top concentration
In short: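 Human CYP1A2 (20nM) demethylated Luciferin-ME at its Km (100uM) in 100mM KPO4. After 10 min compound preincubation, NADPH regeneration ran the reaction 60 min at room temperature. Luciferin was read by luminescence, normalized to 57 uM furafylline.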

Structure (SMILES) | Potency | activity change, negative = inhibition
COc1ccccc1N1CCN(CCN2C(=O)CC3(CCCC3)CC2=O)CC1 | 31.6 µM (active) and inactive | 
CCOC(=O)NNc1nncc2ccccc12 | 5.01 µM (active) | 
OC(CCCN1CCCCC1)(c1ccccc1)c1ccccc1 |  | -1.9% (inactive)
O=C(CCCCC(=O)Nc1c(I)cc(I)c(C(=O)O)c1I)Nc1c(I)cc(I)c(C(=O)O)c1I |  | -8.1% (inactive)
Cc1ncc(CO)c(CO)c1O |  | -13% (inactive)
CN(C)c1cc2c(Nc3ccc4c(cnn4Cc4ccccc4)c3)ncnc2cn1 | 7.94 µM (active) | 
CN(C(=O)C(Cl)Cl)c1ccc(OC(=O)c2ccco2)cc1 |  | -3.4% (inactive)
O=C(O)/C=C(\CC(=O)O)C(=O)O |  | -6.8% [at 11.4 µM] (inactive)
C[N+](C)(C)CCO |  | -2.8% [at 57 µM] (inactive)
CCN(CC)CCOc1ccc(/C(=C(\Cl)c2ccccc2)c2ccccc2)cc1 | 12.6 µM (active) | 
Brc1ccc([C@H]2CN3CCSC3=N2)cc1 | 15.8 µM (active) | 

Test system: not listed separately
Test: NFAT Signaling Pathway (AID 444);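 also: carbachol stimulus at about its EC50 of 1 µM final; % is scaled to controls: 0 for no effect and ±100 for the full control effect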
Conditions: Jurkat NFAT-bla M1, carbachol, beta-lactamase ratio, 5 h; at 17.2 µM (top of the series)
In short: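 Jurkat cells carrying an NFAT-driven β-lactamase reporter and co-transfected muscarinic M1 receptor were treated with compound plus carbachol (1 uM final, an EC50 level) for 5 h at 37 °C. CCF4 loading followed for 1 h at RT; 460/530 nm ratio gave %activity.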

Structure (SMILES) | activity change, negative = inhibition
CCOC(=O)NNc1nncc2ccccc12 | 1.79% (inactive)
C[C@]12CCC(=O)C=C1CC[C@@H]1[C@@H]2[C@@H](O)C[C@@]2(C)[C@H]1CC[C@]2(O)C(=O)COC(=O)CCC(=O)O | 10.9% (inactive)
O=C(CCCCC(=O)Nc1c(I)cc(I)c(C(=O)O)c1I)Nc1c(I)cc(I)c(C(=O)O)c1I | 0.68% (inactive)
O=C(O)c1ccccc1S | 24.8% (inactive)
CN(C(=O)C(Cl)Cl)c1ccc(OC(=O)c2ccco2)cc1 | 3.31% (inactive) and -29.1% (inactive)
CC(=O)Nc1c(I)c(NC(C)=O)c(I)c(C(=O)O)c1I | -7.63% (inactive)
C[C@H]1C[C@@H]2[C@H]([C@@H](O)C[C@@]3(C)[C@H]2CC[C@]3(O)C(=O)CO)[C@@]2(C)C=CC(=O)C=C12 | 17.5% (inactive)
CC(=O)[C@@]1(O)CC[C@H]2[C@@H]3C[C@H](C)C4=CC(=O)CC[C@]4(C)[C@H]3CC[C@@]21C | 19.2% (inactive)
CC(=O)OCC[N+](C)(C)C | 122% [activator] (active)
CN1CCCN(C(c2ccccc2)c2ccc(Cl)cc2)CC1 (stereo not drawn) | -95.8% (active)
CCN(CC)CCOc1ccc(/C(=C(\Cl)c2ccccc2)c2ccccc2)cc1 | -12.4% (inactive)
CC1(C)O[C@@H]2C[C@H]3[C@@H]4C[C@H](F)C5=CC(=O)C=C[C@]5(C)[C@@]4(F)[C@@H](O)C[C@]3(C)[C@]2(C(=O)CO)O1 | 22.4% (inactive)
NC(N)=NCCCCN=C(N)N | 8.46% (inactive)
